Rows were chosen to be rich in hits. Some 4.6% of all compounds tested hit in one or more screens of this group.
UCHL1 block: blocks human UCHL1 ubiquitin-rhodamine cleavage; P09936; purified UCHL1, Ub-rhodamine cleavage fluorescence; inhibition, % at 20 µM; 0.2% of 47,000 active
USP10 block: blocks human USP10 ubiquitin-rhodamine cleavage; Q14694; purified USP10, Ub-rhodamine fluorescence, 60 min; inhibition, % at 20 µM; 1.1% of 47,000 active; AID 1645856
USP7 inh: human USP7 deubiquitinase inhibition. 0.3% of 47,000 active. AID 1645854. inhibition, % at 20 µM. purified USP7, Ub-rhodamine cleavage fluorescence. Q93009
USP8 inh: human USP8 deubiquitinase inhibition; P40818; 4.2% of 47,000 active; inhibition, % at 20 µM; purified USP8, Ub-rhodamine cleavage fluorescence, 30 min
Numbers stand for hits. No stated cut-off is given here; in the data, active means inhibition above about 30%; inactive means the rest.

Screening c1ncc(-c2ccc(-c3noc([C@@H]4CCCN4CC4CCCCC4)n3)cn2)cn1 returned UCHL1 block inactive, USP10 block inactive, USP7 inh inactive and USP8 inh inactive.
`CCN(CC(=O)Nc1cc(C)on1)c1cccc2ccccc12` gave UCHL1 block inactive, USP10 block inactive, USP7 inh inactive and USP8 inh 90.
Screening Cc1nnc(NC(=O)C2CCN(S(=O)(=O)c3ccc4c(c3)CCC4)CC2)o1 returned UCHL1 block inactive, USP10 block inactive, USP7 inh inactive and USP8 inh inactive.
`O=C(NCC(=O)N1CCC2(CC1)NCCc1[nH]cnc12)c1ccc(-c2ccccc2)cc1` gave UCHL1 block inactive, USP10 block inactive, USP7 inh inactive and USP8 inh 49.
CCC(C(=O)Nc1cccc2nsnc12)c1ccccc1 (configuration not stated) was read as UCHL1 block inactive, USP10 block inactive, USP7 inh inactive and USP8 inh 37.
For Cc1ncc2c(n1)CCN(C(=O)Nc1cc(Cl)ccc1C)C2 the results were UCHL1 block inactive, USP10 block inactive, USP7 inh inactive and USP8 inh inactive.
`O=C(CC1C(=O)Nc2nc3ccccc3n21)Nc1cccc2ccccc12` (configuration not stated) gave UCHL1 block inactive, USP10 block 54, USP7 inh inactive and USP8 inh 55.
Screening Cc1ccc(C(=O)N(Cc2cc(=O)[nH]c3ccccc23)C2CCCCC2)cc1 returned UCHL1 block inactive, USP10 block inactive, USP7 inh inactive and USP8 inh inactive.
Cc1nc(N2CCN(c3ccc(Cl)cc3)CC2)c2oc3ccccc3c2n1 was read as UCHL1 block inactive, USP10 block inactive, USP7 inh inactive and USP8 inh 63.
For O=C(CCc1nc(-c2cnccn2)no1)N1CCc2ccccc2C1 the results were UCHL1 block inactive, USP10 block inactive, USP7 inh inactive and USP8 inh 57.
CCOC(=O)c1c2ccc(OCc3ccc([N+](=O)[O-])cc3)cc2n2ccccc12 was read as UCHL1 block inactive, USP10 block inactive, USP7 inh inactive and USP8 inh 74.
`Cc1ccccc1S(=O)(=O)N1CCC2(CC1)NCCN=C2NC1CCCCC1` gave UCHL1 block inactive, USP10 block inactive, USP7 inh inactive and USP8 inh inactive.
Screening Cc1nn(-c2ccccc2)c2sc(C(=O)Nc3ccc(Br)c4cccnc34)cc12 returned UCHL1 block inactive, USP10 block inactive, USP7 inh inactive and USP8 inh inactive.
Screening O=C1CC(C(=O)Nc2ccc3c(c2)OCO3)n2nc(SCc3ccccc3)nc2N1 (configuration not stated) returned UCHL1 block inactive, USP10 block 33, USP7 inh inactive and USP8 inh inactive.
`CCOc1ncnc2c1sc1nc(-c3ccccc3)c3c(c12)CCC3` gave UCHL1 block inactive, USP10 block inactive, USP7 inh inactive and USP8 inh inactive.
For COC(=O)c1ccc(C(=O)Nc2ccc3sccc3c2)cc1 the results were UCHL1 block inactive, USP10 block inactive, USP7 inh inactive and USP8 inh 31.
Screening Cc1c(Cl)cccc1NC(=O)C1CCCN(c2nnc(-n3cccc3)s2)C1 (configuration not stated) returned UCHL1 block inactive, USP10 block inactive, USP7 inh inactive and USP8 inh 60.
For Cc1nc2ccc(C(=O)N3CCCC3c3nc(C)c4c(n3)N(CC(C)C)C(=O)C4)cc2s1 (configuration not stated) the results were UCHL1 block inactive, USP10 block inactive, USP7 inh inactive and USP8 inh 89.
Screening Cc1nnc(NC(=O)C2CCN(c3ccc(S(N)(=O)=O)cc3[N+](=O)[O-])CC2)o1 returned UCHL1 block 36.2, USP10 block 62.0, USP7 inh 43.1 and USP8 inh inactive.
Screening O=C(Nc1ccc(CN2CCOCC2)cc1)C1CCCN(c2ncccn2)C1 (configuration not stated) returned UCHL1 block inactive, USP10 block inactive, USP7 inh inactive and USP8 inh inactive.
Screening Cc1cc(C)n2nc(CN(Cc3ccccc3)C(=O)c3ccc(F)cc3)nc2n1 returned UCHL1 block inactive, USP10 block inactive, USP7 inh inactive and USP8 inh inactive.
Screening O=C1CC[C@H](O)c2cccc(O)c21 returned UCHL1 block inactive, USP10 block inactive, USP7 inh inactive and USP8 inh inactive.
COc1ccc(S(=O)(=O)c2nnn3c2nc(Nc2ccccc2)c2ccccc23)cc1 was read as UCHL1 block inactive, USP10 block inactive, USP7 inh inactive and USP8 inh inactive.
Screening COc1ccc(CCNC(=O)CSc2nc3c(cnn3-c3ccc(C)cc3)c(=O)[nH]2)cc1OC returned UCHL1 block inactive, USP10 block inactive, USP7 inh inactive and USP8 inh inactive.

High-throughput results: PubChem, Buhrlage Lab, Dana-Farber Cancer Institute and Novartis Institutes for BioMedical Research (Cambridge, Mass)
